# Test results as given in PubChem BioAssay (NCATS).
# Inconclusive results are not listed. Calls of active or inactive are those of the source. The call rests on the fitted dose curve; in most records, active means well fitted inhibition curve with a large enough effect; inconclusive means small, poorly fitted or top-dose-only effect; inactive means flat fitted curve, though single readings scatter.
# Tested on: HaCat
# Assay: Cytotoxic Profiling of Annotated Libraries Using Quantitative High-Throughput Screening (AID 1296008); further: nearly all actives have a fitted effect of over 60% in size
# Conditions: Five cell lines viability, CellTiter-Glo ATP luminescence, 48-72 h; max response: stronger effect = lower value
# How it was run: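 Cells exposed to compounds for 48 or 72 hr at 37 degrees Celsius. Viability read as ATP-coupled luminescence with CellTiter-Glo after 10 min at room temperature.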
row,SMILES,outcome
1,O=C(O)C[C@H]1CCC(=O)[C@@H]1C/C=C\CCOC1OC(CO)C(O)C(O)C1O (stereo not given in full),inactive
2,CC(=O)OC1C(O)C(C)=C(CCC(C)CC(=O)O)C2(C)CCCC(C)(C)C12 (stereo not given),inactive
3,Cc1ncc([N+](=O)[O-])n1CC(O)CN1CCOCC1 (stereo not given),inactive
4,COc1cc2c(cc1O)C1(Cc3ccc4c(c3C1=O)OCO4)N(C)CC2 (stereo not given),inactive
5,COC(=O)[C@H](CC1C=NC=N1)NCC12CC3CC(CC(C3)C1)C2 (stereo not given in full),inactive
6,CCOC(=O)c1ccc(N(C)c2csc(-c3ccccc3)n2)cc1,inactive
7,C/C1=C\C[C@H](O[C@@H]2O[C@H](CO)[C@@H](O)[C@H](O)[C@H]2O)/C(C)=C/[C@H]2OC(=O)[C@H](C)[C@@H]2CC1,inactive
8,COc1ccc(C(=O)O[C@H]2CC(C)=CC[C@@]3(C)[C@@H](OC(C)=O)C[C@@](O)(C(C)C)[C@H]23)cc1,inactive
9,CC/C=C\C[C@H]1C(=O)C=C[C@@H]1CCCCCCCC(=O)O,inactive
10,CC1CC(=O)C2=C(O1)OC1(C)CCC3C(C)(C)C=CC(=O)C3(C)C1C2 (stereo not given),inactive
11,CC1(CO)CC2C(O)C(=O)C3(CO)CC3(C)C2C1 (stereo not given),inactive
12,CCn1nnnc1NCc1ccc(C(C)C)cc1,inactive
13,CCNC(=O)CCC/C=C\C[C@@H]1[C@@H](/C=C/C(O)CCc2ccccc2)[C@@H](O)C[C@@H]1O (stereo not given in full),inactive
14,CN[C@@H]1[C@@H](O)[C@@H](O[C@@H]2[C@@H](O)[C@H](O[C@H]3O[C@H](CN)[C@@H](O)[C@H](O)[C@H]3O)[C@@H](N)C[C@H]2NC(=O)[C@@H](O)CN)OC[C@]1(C)O,inactive
15,CC1(C)OC(=O)C(OCC2CC2)=C1c1ccc(S(C)(=O)=O)cc1,inactive
